Data published in PubChem BioAssay (Tox21).
Inconclusive results are not listed. Activity calls are given as the source filed them. Unless noted, calls come from the whole dose curve.

Columns and labels:
[1] = Nuclear factor erythroid 2-related factor 2/antioxidant responsive element (Nrf2/ARE) small molecule agonists: qHTS cell viability counter screen in human keratinocytes (AID 1919968; active = well fitted curve in the direction sought with a large enough effect in the repeat runs; an effect the other way counts as inactive or inconclusive; note: nearly all actives have a fitted effect of over 55% in size)
Summary of the method: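 CellTiter-Fluor fluorescence, read 1 h after reagent, gave viability in the same wells as the ARE-luciferase assay. KeratinoSens cells (1,500/well) had 23 h compound exposure at 37 C/5% CO2 following 5 h plating.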

[2] = Nuclear factor erythroid 2-related factor 2/antioxidant responsive element (Nrf2/ARE) small molecule agonists: luciferase reporter gene qHTS assay in human keratinocytes (AID 1919969); note: nearly all actives have a fitted effect of over 35% in size; note: potency is the fitted concentration of half-maximal effect
[3] = target: Gonadotropin-releasing hormone receptor (Homo sapiens) (UniProt P30968); assay: Human gonadotropin-releasing hormone receptor (GnRHR) small molecule agonists, calcium flux assay in GnRHR-HEK293 cells (AID 1920063); note: nearly all actives have a fitted effect of over 35% in size
Gonadotropin-releasing hormone receptor (Homo sapiens), sequence (P30968 whole entry, looked up): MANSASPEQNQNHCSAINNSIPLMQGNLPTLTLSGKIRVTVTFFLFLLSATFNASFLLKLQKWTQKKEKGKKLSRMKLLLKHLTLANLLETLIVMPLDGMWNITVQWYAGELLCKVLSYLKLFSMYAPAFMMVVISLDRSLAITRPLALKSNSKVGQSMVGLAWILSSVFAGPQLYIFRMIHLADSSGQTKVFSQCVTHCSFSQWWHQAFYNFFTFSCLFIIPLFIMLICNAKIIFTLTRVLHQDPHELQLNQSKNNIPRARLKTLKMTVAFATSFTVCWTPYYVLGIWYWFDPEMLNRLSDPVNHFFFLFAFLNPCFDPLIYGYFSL
Summary of the method: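 Agonist mode: compounds at 15 concentrations, in triplicate, went onto calcium dye-loaded GnRHR-HEK293 cells. Intracellular calcium was then followed as 480/540 nm fluorescence at 1 s intervals over 3 min.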

[4] = target: KiSS-1 receptor (Homo sapiens) (UniProt Q969F8); assay: Human kisspeptin (KISS1R) small molecule agonists, calcium flux assay in KISS1R-HEK293 cells (AID 1920064; active = well fitted curve in the direction sought with a large enough effect in the repeat runs; an effect the other way counts as inactive or inconclusive)
KiSS-1 receptor (Homo sapiens), sequence (Q969F8 whole entry, looked up): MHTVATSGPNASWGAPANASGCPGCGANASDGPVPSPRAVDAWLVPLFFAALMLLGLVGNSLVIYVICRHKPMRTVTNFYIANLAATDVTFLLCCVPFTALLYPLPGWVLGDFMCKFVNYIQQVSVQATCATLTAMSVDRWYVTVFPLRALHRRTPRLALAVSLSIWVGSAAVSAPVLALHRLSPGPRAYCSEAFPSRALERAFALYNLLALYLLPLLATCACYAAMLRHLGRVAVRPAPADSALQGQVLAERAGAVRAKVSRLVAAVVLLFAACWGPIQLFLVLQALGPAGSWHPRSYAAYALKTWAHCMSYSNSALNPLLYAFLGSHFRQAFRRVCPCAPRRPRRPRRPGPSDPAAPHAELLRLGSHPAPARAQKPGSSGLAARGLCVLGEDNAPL
Summary of the method: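 Agonist mode: intracellular calcium rise tracked at 1 s intervals over 3 min (480/540 nm) immediately after compound addition to dye-loaded KISS1R-HEK293 stable cells. Each compound tested at 15 concentrations in triplicate.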

[5] = G protein-coupled receptor (GPCR) small molecule agonists, calcium flux assay: HEK293 wild type cell line counter screen (AID 1920065)
Summary of the method: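 Calcium flux counter screen: compound added in agonist mode at 15 concentrations in triplicate to dye-loaded parental HEK293 cells. Fluorescence (480/540) read kinetically for 3 min; ATP served as positive control.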

[6] = p53 small molecule agonists, cell-based qHTS assay with human liver microsomes (AID 1963577)
Summary of the method: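 Fluorescence of the beta-lactamase reporter in p53RE-bla cells, detected with LiveBLAzer substrate (2 h, room temperature, dark), served as the read-out after 16 h compound exposure at 37 C with human liver microsomes and NADPH, each 0.5 mg/mL final.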

[7] = p53 small molecule agonists, cell-based qHTS assay with rat liver microsomes (AID 1963578)
Summary of the method: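 Cells carrying a p53 response element–beta-lactamase reporter were plated and rested 5 h, then dosed with compound in DMSO plus rat liver microsomes and NADPH, each at 0.5 mg/mL final. After 16 h at 37 C, LiveBLAzer substrate was added for 2 h.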

[8] = p53 small molecule agonists, cell-based qHTS assay with human liver microsomes: qHTS cell viability counter screen (AID 1963579); note: nearly all actives have a fitted effect of over 45% in size
Summary of the method: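 Cytotoxicity counter screen: p53RE-bla, 4,000 cells/well; 5 h settle, 37 C/5% CO2; cpd + HLM 0.5 mg/mL + NADPH 0.5 mg/mL (final); 16 h, 37 C; CellTiter-Glo, 30 min RT, luminescence.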

[9] = p53 small molecule agonists, cell-based qHTS assay with rat liver microsomes: qHTS cell viability counter screen (AID 1963580); note: nearly all actives have a fitted effect of over 45% in size
Summary of the method: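 Rat liver microsome (0.5 mg/mL final) and NADPH (0.5 mg/mL final) co-incubation with compounds for 16 h at 37 C on HCT-116 p53RE-bla cells; cytotoxicity taken from intracellular ATP luminescence.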

[10] = p53 small molecule agonists, cell-based qHTS assay: qHTS cell viability counter screen (AID 1963581); note: nearly all actives have a fitted effect of over 45% in size
Summary of the method: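 Counter screen read by CellTiter-Glo luminescence (ATP content, 30 min at room temperature), run in the same wells as the beta-lactamase reporter read. HCT-116 p53RE-bla cells saw compounds for 16 h at 37 C.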

[11] = p53 small molecule agonists, cell-based qHTS assay (AID 1963582; active = well fitted activation curve with a large enough effect in the signal ratio in the repeat runs, not every such curve was filed as active; the % refers to the signal ratio)
Summary of the method: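 Read-out is beta-lactamase FRET fluorescence after 2 h at room temperature with LiveBLAzer B/G substrate. p53 response element-bla cells were treated 16 h at 37 C with compounds in DMSO, added 5 h after seeding.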

[12] = target: Muscarinic acetylcholine receptor M1 (Homo sapiens) (UniProt P11229); assay: Cholinergic receptor muscarinic 1 (CHRM1) small molecule antagonists, cell-based qHTS assay (AID 1963588); note: nearly all actives have a fitted effect of over 40% in size
Muscarinic acetylcholine receptor M1 (Homo sapiens), sequence (P11229 whole entry, looked up): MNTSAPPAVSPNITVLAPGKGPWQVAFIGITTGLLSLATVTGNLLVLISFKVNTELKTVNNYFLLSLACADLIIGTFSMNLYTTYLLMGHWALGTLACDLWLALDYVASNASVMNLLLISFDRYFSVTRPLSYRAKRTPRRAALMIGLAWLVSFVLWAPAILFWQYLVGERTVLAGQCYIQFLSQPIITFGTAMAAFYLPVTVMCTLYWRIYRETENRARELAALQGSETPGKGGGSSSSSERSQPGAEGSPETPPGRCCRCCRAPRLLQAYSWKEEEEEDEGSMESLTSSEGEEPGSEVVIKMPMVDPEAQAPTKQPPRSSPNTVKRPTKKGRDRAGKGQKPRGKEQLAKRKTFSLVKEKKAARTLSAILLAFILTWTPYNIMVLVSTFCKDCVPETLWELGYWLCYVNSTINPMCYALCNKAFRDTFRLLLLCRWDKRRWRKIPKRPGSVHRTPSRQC
Summary of the method: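 Compounds were tested at 15 concentrations in three independent runs. Dye-loaded CHRM1-CHO cells were exposed 5 min at room temperature before stimulation by acetylcholine added at 50nM. Intracellular calcium was read kinetically on FDSS for 3 min.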

[13] = target: Muscarinic acetylcholine receptor M1 (Homo sapiens) (UniProt P11229); assay: Cholinergic receptor muscarinic 1 (CHRM1) small molecule agonists, cell-based qHTS assay (AID 1963589); note: nearly all actives have a fitted effect of over 35% in size
Summary of the method: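 Agonist-mode calcium-flux screen: compounds at 15 concentrations, three independent runs, were pin-transferred onto dye-loaded human CHRM1-CHO cells. Fluorescence was then recorded kinetically every second over minutes.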

[14] = target: Beta-2 adrenergic receptor (Homo sapiens) (UniProt P07550); assay: Adrenergic beta2 receptor (ADRB2) small molecule antagonists, cell-based qHTS assay (AID 1963592); note: series mostly up to about 92 µM; nearly all actives have a fitted effect of over 50% in size
Beta-2 adrenergic receptor (Homo sapiens), sequence (P07550 whole entry, looked up): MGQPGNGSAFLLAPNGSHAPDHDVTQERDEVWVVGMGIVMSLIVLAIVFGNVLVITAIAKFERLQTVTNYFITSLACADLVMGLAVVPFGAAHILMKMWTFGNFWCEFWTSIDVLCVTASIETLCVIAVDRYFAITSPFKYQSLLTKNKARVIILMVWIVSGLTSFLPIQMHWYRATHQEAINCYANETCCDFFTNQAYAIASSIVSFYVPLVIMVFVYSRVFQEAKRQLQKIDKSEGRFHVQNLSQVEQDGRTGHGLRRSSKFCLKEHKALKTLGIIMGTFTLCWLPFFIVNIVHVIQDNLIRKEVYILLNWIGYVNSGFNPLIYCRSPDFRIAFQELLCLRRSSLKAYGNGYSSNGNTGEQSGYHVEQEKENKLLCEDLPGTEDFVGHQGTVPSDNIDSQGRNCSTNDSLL
Summary of the method: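 Assay format: CHO-ADRB2 cells, 18-20hr seeding at 37C/5% CO2, then compound plus 1nM isoproterenol agonist mix for 0.5hr RT. Homogeneous time-resolved fluorescence cAMP detection after 1hr, expressed as 665/615 nm ratio.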

[15] = target: Beta-2 adrenergic receptor (Homo sapiens) (UniProt P07550); assay: Adrenergic beta2 receptor (ADRB2) small molecule agonists, cell-based qHTS assay (AID 1963593);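 note: CHO cells stably overexpressing human ADRB2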
Summary of the method: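 CHO cells stably over-expressing ADRB2 were plated overnight at 37C, then dosed with compounds plus a stimulation mix containing 100uM IBMX and 25uM Ro-20-1724 for 0.5hr at room temperature. cAMP was measured by HTRF competition, 1hr.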

[16] = target: D(2) dopamine receptor (Homo sapiens) (UniProt P14416); assay: Dopamine D2 receptor (DRD2) small molecule agonists, cell-based qHTS assay (AID 1963594); note: nearly all actives have a fitted effect of over 35% in size
D(2) dopamine receptor (Homo sapiens), sequence (P14416 whole entry, looked up): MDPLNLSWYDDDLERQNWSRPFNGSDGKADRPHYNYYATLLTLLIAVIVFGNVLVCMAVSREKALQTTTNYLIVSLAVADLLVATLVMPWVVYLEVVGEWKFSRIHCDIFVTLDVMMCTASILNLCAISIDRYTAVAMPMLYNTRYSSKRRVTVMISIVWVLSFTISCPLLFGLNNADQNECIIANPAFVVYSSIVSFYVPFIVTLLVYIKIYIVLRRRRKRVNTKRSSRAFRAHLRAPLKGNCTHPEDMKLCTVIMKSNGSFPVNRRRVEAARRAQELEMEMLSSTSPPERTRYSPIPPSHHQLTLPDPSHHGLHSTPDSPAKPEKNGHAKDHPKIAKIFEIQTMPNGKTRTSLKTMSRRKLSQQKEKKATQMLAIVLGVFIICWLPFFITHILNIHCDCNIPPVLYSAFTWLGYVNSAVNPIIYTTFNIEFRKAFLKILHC
Summary of the method: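 cAMP accumulation in DRD2-HEK293 cells measured by HTRF after 1 h detection; compounds added 10 min before NKH477 (200nM […]) forskolin-analogue stimulation, 30 min at room temperature, with Ro20-1724 present at 0.1 mM final.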

[17] = target: D(2) dopamine receptor (Homo sapiens) (UniProt P14416); assay: Dopamine D2 receptor (DRD2) small molecule antagonists, cell-based qHTS assay (AID 1963595; active = well fitted inhibition curve with a large enough effect in the signal ratio in the repeat runs, with a control signal flat; the % refers to the signal ratio)
Summary of the method: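 In this cell-based antagonist screen, compounds act for 10 min at room temperature before a 30 min challenge with 12 nM quinpirole and 200 nM NKH477. cAMP is quantified by HTRF competition in DRD2-HEK293 cells containing 0.1 mM Ro20-1724.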

[18] = cAMP Responsive Elements (CRE) small molecule agonists, cell-based qHTS assay (AID 1963590)
Summary of the method: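 Agonist mode: compound added to CRE-bla HEK 293T cells (2,000/well, 18 h after plating) for 3 h at 37 C/5% CO2. Reporter activity detected via FRET beta-lactamase substrate, 2 h room-temperature loading.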

[19] = cAMP Responsive Elements (CRE) small molecule antagonists, cell-based qHTS assay (AID 1963591; active = well fitted inhibition curve with a large enough effect in the signal ratio in the repeat runs, not every such curve was filed as active; the % refers to the signal ratio)
Summary of the method: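 Antagonist mode: compounds are added alongside the adenylyl cyclase activator NKH477 (0.25 uM final) to CRE-bla HEK293T cells for 3 h. LiveBLAzer FRET substrate, 2 h at room temperature, reports bla expression.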

[20] = target: 5-hydroxytryptamine receptor 2A (Homo sapiens) (UniProt P28223); assay: 5-hydroxytryptamine receptor 2A (HTR2A) small molecule agonists, cell-based qHTS assay (AID 1963587); note: nearly all actives have a fitted effect of over 30% in size
5-hydroxytryptamine receptor 2A (Homo sapiens), sequence (P28223 whole entry, looked up): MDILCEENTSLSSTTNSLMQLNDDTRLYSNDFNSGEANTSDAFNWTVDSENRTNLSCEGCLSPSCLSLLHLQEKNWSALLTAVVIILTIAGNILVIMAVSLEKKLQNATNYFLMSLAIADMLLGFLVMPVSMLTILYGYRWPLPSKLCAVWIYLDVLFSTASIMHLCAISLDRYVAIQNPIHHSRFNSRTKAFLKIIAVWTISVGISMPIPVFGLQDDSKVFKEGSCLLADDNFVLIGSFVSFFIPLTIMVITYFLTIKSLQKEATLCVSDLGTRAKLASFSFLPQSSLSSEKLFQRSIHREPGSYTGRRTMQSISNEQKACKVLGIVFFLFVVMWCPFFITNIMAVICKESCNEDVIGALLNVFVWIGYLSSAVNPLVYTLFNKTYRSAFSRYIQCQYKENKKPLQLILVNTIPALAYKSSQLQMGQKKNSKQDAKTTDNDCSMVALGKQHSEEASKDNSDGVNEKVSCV
Summary of the method: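 Kinetic calcium-flux fluorescence (2 min, 1 sec intervals) after compound addition in agonist mode. HTR2A-CHO cells were cultured 18 h, then dye-loaded 1 h at 37 C.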

Measured: Potency

Cc1ccc2c(c1)C(=O)c1ccccc1C2=O
active: [2] 2.72 µM
not listed: [18] | [19] | [20]
inactive: all other assays above

CCCCCOC(=O)CCCC
not listed: [12] | [15] | [20]
inactive: all other assays above

CSc1nc(NC2CC2)nc(NC(C)(C)C)n1
not listed: [15] | [19] | [20]
inactive: all other assays above

OCCCCC(O)CO (stereo not given)
not listed: [19] | [20]
inactive: all other assays above

Oc1cccc2cc3cccc(O)c3c(O)c12
not listed: [12] | [15] | [18] | [19]
inactive: all other assays above

O=C(Nc1ccc([N+](=O)[O-])cc1)Nc1ccc([N+](=O)[O-])cc1
not listed: [15]
inactive: all other assays above

CN1C(C)(C)CCCC1(C)C
not listed: [15] | [16]
inactive: all other assays above

O=c1[nH]cnc2nc[nH]c12
not listed: [15] | [19]
inactive: all other assays above

CC(C)C(=O)OCc1cccc(OC(=O)[C@@H]2N3C(=O)[C@@H](NC(=O)Cc4ccccc4)[C@H]3SC2(C)C)c1
not listed: [15]
inactive: all other assays above

Cc1cccc(C)c1NC(=O)CN1CCCC1
not listed: [15] | [16]
inactive: all other assays above

CC(C)(C)CC(=O)OCC(=O)[C@@]1(O)CC[C@H]2[C@@H]3CCC4=CC(=O)C=C[C@]4(C)[C@H]3[C@@H](O)C[C@@]21C
not listed: [15] | [16]
inactive: all other assays above

CCOC(=O)/C=C/C(=O)OCC
not listed: [15] | [16] | [17]
inactive: all other assays above

O=C(O)c1cccc(O)c1
not listed: [17]
inactive: all other assays above

O=C(O)c1ccc[n+]([O-])c1
not listed: [15]
inactive: all other assays above
